# Laboratory results published in PubChem BioAssay AID504832 (National Center for Advancing Translational Sciences (NCATS), 2011).
# In all, about 310,000 compounds went through this assay and about 18,000 (5.8%) were called active. About 22% were inconclusive and are not listed. The sample as a whole holds a higher share of actives than the screen did. A number with no mark means an inactive call. The call rests on the fitted dose curve; in most records, active means well fitted inhibition curve with a large enough effect; inconclusive means small, poorly fitted or top-dose-only effect, or another doubt; inactive means no such curve, though single readings can be large or run the other way.
# Assay: Primary qHTS for delayed death inhibitors of the malarial parasite plastid, 48 hour incubation
# Conditions: P. falciparum luciferase growth in erythrocytes; series mostly up to 28.7 µM; activity change, negative = inhibition: at the top concentration
# Summary of the method: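 Compounds are pin-transferred into medium, infected erythrocytes (2% hematocrit, 0.1% parasitemia final) are added, and plates sit one parasite generation at 37 C in 5% CO2. Detection reagent is then added and luminescence measured.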
# On the % scale 0 is the no-effect control and ±100 the full control effect; potency means the concentration at half of the fitted maximal effect.
Structure (SMILES),"activity change, negative = inhibition",Potency
CCOC(=O)CSc1nc2c(c(=O)n(Cc3ccccc3Cl)c(=O)n2C)n1C,-9.46%,–
Cc1cc(C)n(S(=O)(=O)c2cccc([N+](=O)[O-])c2)n1,0.663%,–
CC(C)c1ccc(N2CCN(C(=O)c3ccccc3NC(=O)/C=C(\C(=O)O)c3ccccc3)CC2)cc1,–,13.1 µM (active)
CCCCn1c(N)c(N(Cc2ccccc2OC)C(=O)COc2cc(C)ccc2Cl)c(=O)[nH]c1=O,-29.8%,–
CCCCCCCCn1c2c(c(=N)c3c1CCC3)CCCC2,–,0.262 µM (active)
Cc1cc(C)n2nc(C(=O)OC(C)C(=O)c3cc(C)c(C)cc3C)nc2n1 (centres undefined),11.2%,–
O=C(OCCN1C(=O)c2ccccc2C1=O)Oc1ccccc1,9.7%,–
CCC(C(=O)NCc1cccnc1)n1nc(C)c2sc3ccccc3c2c1=O (centres undefined),9.32%,–
COc1ccccc1CC(=O)Nc1ccc(S(=O)(=O)N2CCCC2)cc1,-21.9%,–
COc1ccc(CNC(=O)COc2ccccc2C(=O)c2cnn(-c3ccccc3)c2)cc1OC,35.7%,–
CC1CCCN(C(=O)CN2C(=O)c3ccccc3S2(=O)=O)C1 (centres undefined),270%,–
O=C(COC(=O)CNC(=O)C1CCCCC1)NCc1ccccc1,23.9%,–
Cc1ccc(Cn2c(C)c3cnn(CC(=O)NCc4ccccn4)c(=O)c3c2C)cc1,17.8%,–
COc1cccc(NC(=O)N2CCCC2C(=O)NC2CCCCC2)c1 (centres undefined),20.5%,–
Cc1ccc2nc(-c3ccncc3)cc(C(=O)Nc3ccncc3)c2c1,–,13.1 µM (active)
CC(C)c1ccc(S(=O)(=O)N2CCC3(CC2)OCCO3)cc1,-3.34%,–
COc1cccc(C(=O)NCCS(=O)(=O)NCC2CCCO2)c1 (centres undefined),3.22%,–
Cc1ccc(S(=O)(=O)N2CCC(N3CCCCCC3)CC2)cc1,-21%,–
Cc1ccc(O)c(NC(=O)COc2cc(C)ccc2C)c1,–,2.94 µM (active)
O=C(CC(n1cncn1)C(Cl)(Cl)Cl)c1ccc([N+](=O)[O-])cc1 (centres undefined),-32.2% [at 0.00184 µM],–
CCn1c2ccccc2c2cc(NC(=O)COC(=O)c3cc(S(=O)(=O)N4CCCCC4)ccc3Cl)ccc21,32.1%,–
O=c1onc(-c2c(F)cccc2F)n1-c1ccccc1Cl,4.36% [at 0.00184 µM],–
Cc1ccc(CNCc2ccc3c(c2)OCO3)c(C)c1,3.76%,–
O=C1NC(c2cccc(Cl)c2)Nc2ccccc21 (centres undefined),34.8%,–
COc1ccccc1N(CC(=O)NC1CCCC1)C(=O)C1(C)CC(=O)N=C2C=CC(C)=CN21 (centres undefined),5.48%,–
CN(CC(=O)Nc1ccccc1Cl)C(=O)c1ccccc1SCC(=O)N1CCCC1,11.3%,–

Structure (SMILES),"activity change, negative = inhibition",Potency
COc1cc2c(C(=O)N(C)c3cc(Cl)ccc3OC)cn(C)c(=O)c2cc1OC,19%,–
Nn1c(SCC(=O)Nc2nccs2)nnc1-c1ccco1,24.4%,–
O=C1OC(c2ccc(Cl)cc2)=N/C1=C\c1cccnc1,8.84%,–
Cn1cccc1C(=O)NNC(=O)COc1ccc(Br)cc1,4.6%,–
C=CCOc1cccc(C2NC(=O)c3ccccc3O2)c1 (centres undefined),0.379%,–
CC(=O)NCCC(=O)Nc1cc(S(=O)(=O)N2CCCCC2)ccc1Oc1cccc(C)c1,28%,–
O=C(NCCc1ccc(F)cc1)c1ccc2nccnc2c1,136%,–
CC(=O)c1ccc(Oc2cc(C)nc(-n3nc(C)cc3C)n2)cc1,–,11.7 µM (active)
COc1ccc(C(=O)Nc2sc(C)c(C)c2CN2CCOCC2)cc1,17.1%,–
CC(C)(C)c1cc[n+](-c2[nH]c(=O)sc2/C=N/N=C(\[O-])c2ccccc2)cc1,-0.526%,–
COc1ccc(C(=O)N2CCN(c3ncccn3)CC2)cc1S(=O)(=O)N1CCOCC1,22%,–
O=C(COC(=O)/C=C/c1cccs1)NC1CCCCC1,5.56%,–
COc1ccccc1NC(=O)COC(=O)COc1ccccc1F,-7.22%,–
O=C(Cc1ncc(C(F)(F)F)cc1Cl)Nc1cccc(Br)c1,24%,–
CC(=O)c1cccc(NC(=O)c2cc(C)nn2-c2ccccc2)c1,-2.83% [at 0.00184 µM],–
Cc1ccc(CNC(=O)c2cc(-c3ccccc3C)n(CC3CC(c4cccc([N+](=O)[O-])c4)=NO3)n2)cc1 (centres undefined),–,5.22 µM (active)
CC(C)S(=O)(=O)c1csc(NC(=O)Nc2ccc(Cl)cc2)c1Cl,–,5.22 µM (active)
COC(=O)C1(CCSC)NC(c2ccc(OC)cc2OC)C2C(=O)N(c3cccc(C(C)=O)c3)C(=O)C21 (centres undefined),-19.3%,–
CC1CC(=S)Nc2ccccc2N1Cc1ccccc1 (centres undefined),–,10.4 µM (active)
CC(=O)c1nc2ccccc2n1Cc1ccccc1,18.9% [at 0.00184 µM],–
O=C(c1cc2cc(Br)cc(Br)c2oc1=O)N1CCOCC1,67.9%,–
Cn1nc(-c2ccccc2)c2cc([N+](=O)[O-])ccc21,-3.2%,–
Cc1ccc(N(CC(=O)NC2CCCCC2)C(=O)CCCC(=O)Nc2ccccn2)c(C)c1,-13%,–
CCCC1=Nc2cc(C(=O)NCc3ccco3)ccc2Sc2ccccc21,–,4.65 µM (active)
Cc1ccc(S(=O)(=O)N2CCN(C)CC2)cc1C(=O)NC1CCCCC1,13.8%,–
Cc1ccccc1-n1c(SCC(=O)Nc2cccc3ccccc23)nc(O)cc1=O,–,13.1 µM (active)

Structure (SMILES),"activity change, negative = inhibition",Potency
O=C(Nc1ccc2c(c1)CCC2)c1cccc(S(=O)(=O)Nc2ccccc2Cl)c1,-1.32%,–
S=C(Nc1ccc(Br)cc1)NC1CCN(Cc2ccccc2)CC1,–,11.7 µM (active)
CCN(CC)c1ccc(NC(=O)CN2CCN(c3ccccn3)CC2)cc1,-14.4%,–
Cc1ccc(C)c(C(C)NC(=O)C2CCCO2)c1 (centres undefined),-1.62%,–
COc1cccc(C(=O)NNC(=O)c2cccc(F)c2)c1,106%,–
C=CCC(NC(=O)Cc1ccccc1)C(=O)NCCC (centres undefined),20.5%,–
Cc1ccc(NS(=O)(=O)c2cc3c(cc2C)NC(=O)CO3)cc1,-9.35%,–
COc1ccc(C2C(C(C)=O)=C(O)C(=O)N2Cc2cccnc2)cc1 (centres undefined),9.53%,–
N#C/C(=C\C1=C(N2CCOCC2)C(=C\c2ccccc2)/CC1)C(=O)Nc1ccccc1F,-23.8%,–
CC1Cc2nc(SCC(=O)Nc3ccccc3F)n(C)c(=O)c2S1 (centres undefined),–,7.38 µM (active)
CCS(=O)(=O)Nc1ccc(C(=O)NCCSc2ccccc2)cc1,0%,–
c1ccc(-c2cn3c(n2)CCc2ccc4cccnc4c2-3)cc1,–,10.4 µM (active)
O=C(CSc1nc2ccccc2c(=O)[nH]1)Nc1nc(-c2ccc(Br)cc2)cs1,4.63%,–
O=C(NCc1ccc(F)cc1)C1CCN(C(=O)Nc2ccc(F)cc2)CC1,0.721%,–
Cc1ccc2c(c1)N(CC(=O)NCCc1ccc(Cl)cc1)C(=O)c1cccnc1O2,-9.42%,–
COc1ccc(C(=O)NC(=S)NC2CCCCC2)cc1,-27.2%,–
CC(C)(C)n1nnnc1C(c1ccc2ncccc2c1)N1CCSCC1 (centres undefined),–,9.28 µM (active)
Cc1cc(C)n(CCNS(=O)(=O)c2ccc(Cl)cc2)n1,-7.98%,–
O=C(CN(Cc1ccc(Br)cc1)S(=O)(=O)c1ccccc1)NCc1ccncc1,-5.45%,–
CCC(=O)OCCNc1nc(-c2ccccc2)nc2ccccc12,20.8%,–
CN(C(=O)CCNC(=O)Cn1ccc2ccccc2c1=O)c1ccc(Br)cc1,23.2%,–
O=C(NC1(C(F)(F)F)NC(=O)N(C2CCCCC2)C1=O)c1ccco1 (centres undefined),8.82%,–
CC(C)(C)NC(=O)C(=O)NN=C1CCCCCCC1,-16.6%,–
COc1ccc(NC(=O)NNC(=O)COc2cc(C)c(Cl)c(C)c2)c(OC)c1,-13.6%,–
Cc1ccccc1NC(=O)CSc1nc2ccc(Nc3nc(N4CCOCC4)nc(N4CCOCC4)n3)cc2s1,-8.19%,–
NC(N)=N/N=C/c1ccc(OCc2ccc(Cl)cc2Cl)cc1,–,9.28 µM (active)

Structure (SMILES),"activity change, negative = inhibition",Potency
O=C(NCCS(=O)(=O)NCc1ccc(F)cc1)c1ccccc1,-2.15%,–
O=C(NCc1ccco1)C(c1ccncc1)N(C(=O)Cn1nnc2ccccc21)c1ccccc1 (centres undefined),-14%,–
CC1CCCCC1NC(=O)c1cc(=O)[nH]c2ccccc12 (centres undefined),34.6%,–
Cc1ccc(C(=O)NC23CC4CC(CC(C4)C2)C3)c(Cl)c1,2.76%,–
CCOC(=O)C1CCN(C(=O)CN2C(=O)c3cccnc3Oc3ccc(C)cc32)CC1,-12.4%,–
CN(C(=O)COC(=O)CCCc1c[nH]c2ccccc12)c1c(N)n(Cc2ccccc2)c(=O)[nH]c1=O,3.11%,–
CCCCNC(=O)N(O)C1N(/N=C/c2ccc(N(C)C)cc2)C(=S)SC1(C)C (centres undefined),-2.29% [at 0.00184 µM],–
CCn1c(SCC(=O)NC2CC2)nnc1-c1ccccn1,-6.85%,–
Cc1ccccc1NC(=O)CCNS(=O)(=O)c1ccc2[nH]c(=O)oc2c1,3.65%,–
Cc1cc(C)nc(N/N=C/c2ccc([N+](=O)[O-])o2)n1,-1.43% [at 0.00184 µM],–
CCCc1nc2c(C)cc(-c3nc4ccccc4n3C)cc2n1Cc1ccc(-c2ccccc2C(=O)O)cc1,–,3.79 µM (active)
O=C(COC(=O)c1cc(S(=O)(=O)N2CCOCC2)ccc1Cl)NCCc1ccccc1,15.4%,–
CCN1C(=O)[C@H]2[C@@H](c3ccc(-c4ccc(F)cc4)cc3)N[C@@](Cc3ccccc3)(C(=O)OC)[C@H]2C1=O,–,4.65 µM (active)
CCOC(=O)C1=C(O)/C(=C/c2cc(C)n(-c3ccccc3)c2C)N=C1C,–,0.0657 µM (active)
Cc1cc(C)cc(Oc2nc3c(C)cccn3c(=O)c2/C=C(\C#N)C(=O)NC2CCS(=O)(=O)C2)c1 (centres undefined),–,13.1 µM (active)
CCOC(=O)c1ccccc1C(=O)N1CCOCCOCCOCC1,17%,–
Cc1ccc(S(=O)(=O)CC(=O)NC(C)c2ccccc2)cc1 (centres undefined),21.6%,–
CCOc1ccc(OCCSc2nc3ccccc3n2CC(=O)O)cc1,-6.72%,–
CCOc1ccc(C(=O)Nc2ccc(S(=O)(=O)Nc3cc(C)on3)cc2)cc1,5.82%,–
O=C(O)c1ccccc1C(=O)Nc1nc(-c2ccccc2)cs1,1.55%,–
COc1ccccc1CNC(=O)COC(=O)CNS(=O)(=O)c1ccc(NC(C)=O)cc1,-22%,–
O=C(NC1CCN(Cc2ccccc2)CC1)c1c(F)cccc1F,-5.58%,–
CCN(CC)C(CNC(=O)CSc1nnnn1-c1cccc(F)c1)c1ccco1 (centres undefined),-29.1%,–
O=C(c1ccccc1)N1N=C(c2ccccc2O)CC1c1ccc(Br)cc1 (centres undefined),–,3.7 µM (active)
CC(=O)Nc1ccc(NC(=O)CC2CCCC2)cc1,36%,–
Cc1ccc(-c2nc(-c3ccncc3)no2)c(C)c1,18%,–
